Assay outcomes (PubChem)
TRHR agonist – agonists of human TRH receptor | P34981 | TRHR cells, calcium flux fluo-8, FDSS agonist mode | activation, % at 2 µM | hit rate 0.18% among 360,000
Target sequence (P34981 whole entry, looked up): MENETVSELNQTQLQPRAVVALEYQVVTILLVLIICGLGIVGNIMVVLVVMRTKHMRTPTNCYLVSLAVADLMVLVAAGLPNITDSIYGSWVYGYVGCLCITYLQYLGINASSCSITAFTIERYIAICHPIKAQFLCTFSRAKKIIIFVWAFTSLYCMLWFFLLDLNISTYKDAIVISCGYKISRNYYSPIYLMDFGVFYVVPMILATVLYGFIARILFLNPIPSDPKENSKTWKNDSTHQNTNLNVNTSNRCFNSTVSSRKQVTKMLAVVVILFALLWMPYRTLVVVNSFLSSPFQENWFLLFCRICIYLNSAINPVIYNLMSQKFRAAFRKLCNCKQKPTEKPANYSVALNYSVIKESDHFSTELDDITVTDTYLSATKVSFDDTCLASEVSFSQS
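In this calcium-flux screen, cells bearing human TRHR are dye-loaded with fluo-8, baselined for 10 cycles, then exposed to library compounds; positive kinetic calcium responses during the agonist phase mark hits, with TRH as control.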
D1 potentiator – potentiators of human D1 dopamine receptor; P21728; HEK293 TREx D1 cells, calcium flux, dopamine EC20 potentiation; potentiation, % at 10 µM; hit rate 0.036% among 360,000; in the data active = potentiation above about 30%
TRHR enhancer – TRH receptor (human) allosteric enhancement | P34981 | AID 493056 | enhancement, % at 2 µM | TRHR cells, fluo-8 calcium fluorescence, EC20 TRH enhancement | hit rate 0.66% among 360,000; in the data active = enhancement above about 30%
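TRHR-expressing cells loaded with fluo-8 calcium dye were read kinetically (ex 480/em 530) during compound addition, then stimulated with an EC20 of TRH (10 nM final). Enhancement of the Gq-mediated intracellular calcium response was scored.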
USP1-UAF1 inh – inhibitors of human USP1/UAF1 deubiquitinase; hit rate 0.23% among 390,000; recombinant USP1/UAF1, Ub-Rhodamine cleavage fluorescence; Potency, µM (highest dose often 57.1 µM), most hits filed as inhibitors; O94782; AID 743255; active = well fitted inhibition curve with a large enough effect; inconclusive = small, poorly fitted or top-dose-only effect; inactive = no such curve, though single readings can be large or run the other way; note: nearly all actives have a fitted effect of over 60% in size
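USP1/UAF1 complex at 1 nM was preincubated with compound for 15 min at room temperature, then Ub-Rho substrate (150nM final) was added. Fluorescence (480/540 nm) was read kinetically, 6 reads every 60 seconds.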
D1 ag – agonists of human D1 dopamine receptor. HEK293 T-REx D1 cells, calcium flux, agonist mode. activation, % at 2 µM. hit rate 1% among 360,000
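Agonism was scored from calcium flux recorded over 180 s (1 read/s) after pintool compound addition, following a 10-cycle baseline. Cells were inducible force-coupled HEK293 TREx D1, plated overnight at 30 C and loaded with no-wash calcium dye.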
D1 antagonist – blocks dopamine activation of the human D1 receptor; P21728; HEK293 TREx D1 cells, calcium flux, dopamine EC80; hits give low values; activity change, negative = inhibition, % at 10 µM; hit rate 3.2% among 360,000; AID 504652; in the data active = activity change below about -30%
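Using tetracycline-induced force-coupled D1 Hek293 cells and a calcium dye, signals were followed for 180 s after compound, then for 180 s after EC80 dopamine, to detect inhibitors.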
A number is an active result; 0 = inactive; ? = inconclusive; - = not tested or not shown. This is a sample that favours compounds with a hit; in the whole collection about 4.4% have one here. Cut-off read from the data, not from the text of the source, unless noted: active = activation above about 30%; inactive = the rest.

SMILES	TRHR agonist	D1 potentiator	TRHR enhancer	USP1-UAF1 inh	D1 ag	D1 antagonist
CC(C)NC(=O)NC(=O)COC(=O)c1cc(S(=O)(=O)N2CCCCC2)ccc1N1CCOCC1	0	0	0	0	0	0
COc1ccc(N2CCN(C(=O)CCC(=O)N3CCOc4ccc(C)cc43)CC2)cc1	0	0	0	0	0	-34
COc1ccc(OCc2nc(C#N)c(NCc3ccccc3Cl)o2)cc1	0	0	40.9	0	0	0
COC1=C(NCc2ccc3c(c2)OCO3)C(=O)C(OC)=C(NCc2ccc3c(c2)OCO3)C1=O	-	-	-	0	-	-
Cc1ccc(Cl)cc1N1CCN(S(=O)(=O)c2ccc3c(c2)CCN3C(=O)C2CCC2)CC1	0	0	0	0	0	0
Fc1ccc(CNC(=S)Nc2ccc(Cl)cc2Cl)cc1	0	0	0	0	0	-38
CC(Oc1ccc(Cl)cc1Cl)C(=O)Nc1ccc(N2CCN(C)CC2)cc1 (centres undefined)	0	0	0	0	0	-60.0
Cc1ccc(S(=O)(=O)N2CCCCC2)cc1NC(=O)C1CCC1	0	-	0	0	0	-33.6
COc1ccc(-n2nnc(-c3nsc(NC(=O)c4cccs4)n3)c2C)cc1OC	0	0	0	0	0	0
CCOc1cc(C2c3c(n[nH]c3C)C(=O)N2c2ccc(C)cc2)ccc1O (centres undefined)	0	0	0	0	0	-78
CCOc1ccc(CCNC(=O)C2CCCN(c3nnc(C)c4c(C)n(-c5ccccc5)nc34)C2)cc1 (centres undefined)	0	0	0	0	0	0
N#Cc1nc(-c2ccc(COc3ccc(Cl)cc3)o2)oc1N1CCC(C(N)=O)CC1	0	0	0	0	0	0
CCOc1ccccc1CNC(=O)CSc1n[nH]c(-c2ccccc2Cl)n1	0	0	0	0	0	0
O=C(c1ccccc1)N1CCN(Cc2ccccc2)CC1	0	0	0	0	0	-53
CCOC(=O)c1[nH]c2c(c1Cc1ccccc1OC)C(=O)CC(c1ccc(OC)cc1)C2 (centres undefined)	0	0	0	0	0	0
Cc1[nH][nH]c(=O)c1C(c1c(C)[nH][nH]c1=O)c1cn(Cc2cccc3ccccc23)c2ccccc12	0	0	0	14.1µM	0	0
O=C(COc1ccccc1Cl)Nc1ccc(N2CCN(C(=O)c3ccccc3)CC2)cc1	0	0	0	0	0	-52
COC(=O)c1cc(Nc2cc(C)c3ccc(O)cc3n2)cc(C(=O)OC)c1	0	0	32	0	0	0
Nc1nonc1-c1nc2ccccc2n1Cc1cccc(Cl)c1	0	0	0	0	0	0
CCOC(=O)C(NC(=O)CCl)(Nc1sc(C)c(CC)c1C#N)C(F)(F)F (centres undefined)	0	0	0	0	0	0
COc1cccc(C(=O)NCc2cn3ccccc3n2)c1	0	0	0	0	0	0
COC(=O)c1ccc(/C=C/C(=O)c2ccc(OC)c(OC)c2)cc1	0	0	36	?	0	0
Cc1ccccc1Nc1ncnc2c1c(-c1ccccc1)cn2-c1ccc(F)cc1	0	0	0	0	0	-34
COc1ccccc1C(=O)NC1(C(F)(F)F)C(=O)NC(C)=C1C#N (centres undefined)	0	0	0	0	0	0
COC(=O)c1ccccc1Nc1ccccc1	0	0	0	0	0	0
SMILES	TRHR agonist	D1 potentiator	TRHR enhancer	USP1-UAF1 inh	D1 ag	D1 antagonist
Cc1ccc2c(Sc3ccc(Cl)cc3)c(C(=O)N3CCCCC3)[nH]c2c1	0	0	0	0	0	0
CCCCN(C)C(=O)C1CCC(Cn2c(=O)[nH]c3ccsc3c2=O)CC1 (centres undefined)	0	0	0	0	0	0
COc1cc(CNCCN(C)C)c(Br)cc1OCC(=O)NCc1ccccc1	0	0	0	0	0	-33.6
O=C1CC(c2ccccc2)Cc2[nH]c(=O)c(-c3nc(-c4cccc(Cl)c4)cs3)cc21 (centres undefined)	0	0	0	0	0	0
CCCc1cc(=O)[nH]c(Nc2ccccc2O)n1	0	0	0	?	0	0
C=CCN1C=C/C(=C\C=C(C#N)C#N)c2ccccc21	0	0	0	0	0	0
O=C(CN1CCCN(S(=O)(=O)c2ccc(Br)cc2)CC1)Nc1cccc(C(F)(F)F)c1	0	0	0	0	0	0
Cc1ccc(C(=O)C(C)Oc2cccc(NC(=O)c3ccco3)c2)cc1 (centres undefined)	0	0	0	0	42	0
Cn1cccc1CNC(=S)Nc1ccccc1Cl	0	0	0	0	0	-42
COc1ccccc1OCC(=O)N(Cc1cccs1)C1CCS(=O)(=O)C1 (centres undefined)	0	0	0	0	0	-42
COc1ccc(CNC(=O)c2cc3cc(OC)ccc3oc2=O)cc1	0	0	0	0	0	0
Cc1ccc(Cn2c(CN3CCN(c4cccc(Cl)c4)CC3)nc3c2c(=O)n(C)c(=O)n3C)cc1	0	0	0	0	0	0
Cc1cc(Br)ccc1NC(=O)c1ccc(NS(=O)(=O)c2c(C)noc2C)cc1	0	0	0	0	0	0
CN(C)c1ccc(C(C(=O)NCC2CCCO2)N(C(=O)c2snc(C(N)=O)c2N)c2ccccc2)cc1 (centres undefined)	0	0	0	0	0	0
CC1Oc2ccccc2N(CC(=O)NCCN2CCOCC2)C1=O (centres undefined)	0	0	0	0	0	-67
COc1ccc(-n2ncc(C(C)NS(=O)(=O)c3ccc(C(C)=O)cc3)c2C)cc1 (centres undefined)	0	0	0	0	0	0
COC(=O)c1ccc(/C=C/C(=O)O)cc1	0	0	0	0	0	0
COc1cc(C(C(=O)NCC2CCCO2)N(C(=O)Cn2nnc3ccccc32)c2ccc(OC)c(OC)c2)ccc1O (centres undefined)	0	0	0	0	0	-80
COc1ccc(-n2c(=O)c3c(c4cc(OC)ccc4n3C)n(C)c2=O)cc1	0	0	0	0	0	0
C=CCn1c(N2CCN(c3ccc(OC)cc3)CC2)nc2c1c(=O)n(C)c(=O)n2C	0	0	0	0	0	-37.6
Cc1cccc(N2CCN(Cc3cc(=O)oc4cc(C)ccc34)CC2C)c1 (centres undefined)	0	0	0	0	0	0
COc1ccccc1N1CCN(C(=O)Nc2ccc(F)c(Cl)c2)CC1	0	0	0	0	0	-57
CCCn1c(=O)c2sccc2n2c(CCCC(=O)Nc3ccc(Oc4ccccc4)cc3)nnc12	0	0	0	0	0	0
CCOc1ccc2nc(/N=C/c3nc(-c4ccc(Br)cc4)oc3O)sc2c1	0	0	0	0	37	0
COc1ccc(CCNC(=O)COc2ccc(-c3ccc(C)cc3)cc2)cc1OC	0	0	0	0	0	-30.9
